Screening data as filed in PubChem BioAssay.
This is a sample that favours compounds with a hit; in the whole collection about 7.5% have one here.
SMN2 splice enh: SMN2 splice variant enhancement; HEK293 SMN2-luciferase splicing reporter, luminescence, 30-36 h; Potency, µM (doses to about 46.1 µM), inactives show top-dose activity change, positive = activation, hits mostly activators; 210,000 tested, 2.8% active; AID 1458; note: % of control where 0% means no effect; nearly all actives have a fitted effect of over 55% in size
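qHTS luciferase splicing reporter: luminescence rises when SMN2 exon 7 is included in transfected HEK293 cells. Compound exposure lasted 30-36 h at 37C, with 4.5 mM final sodium butyrate as control, followed by a ONE-Glo read.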
NPC1 prom act: activates the NPC1 promoter. AID 485313. Huh7 NPC1 promoter luciferase reporter, 24 h. Potency, µM (series often up to 9.22 µM), without a hit: top-dose activation, actives largely listed as activators. 320,000 tested, 2.4% active; note: % of control where 0% means no effect; nearly all actives have a fitted effect of over 60% in size
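Luminescence read-out of NPC1 promoter-driven luciferase in stably transfected Huh7 cells; compounds delivered in DMSO and left 24 h at 37C, 5% CO2, qHTS titration format.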
ELG1 genotox: inducers of genotoxicity in HEK293T ELG1-luciferase cells. HEK293T ELG1-luciferase reporter, luminescence, 16 h. Potency, µM (series often up to 46 µM), without a hit: at the top dose activity change, positive = activation, hits mostly activators. 330,000 tested, 1.3% active. AID 504466; note: % of control where 0% means no effect; nearly all actives have a fitted effect of over 60% in size
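Luminescence read-out: rising ELG1-luciferase signal, reflecting elevated ELG1 protein under genetic stress, flags genotoxic compounds. Cells were treated for 16 hr at 37 °C before ONE-Glo detection.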
Rab9 prom act: activators of Rab9 promoter | Huh7 Rab9 promoter-luciferase reporter, luminescence, 24 h | Potency, µM (titrated, usually from 9.22 µM), without a hit: at the highest dose activation, negative = inhibition, most hits filed as activators | 320,000 tested, 2.8% active | AID 485297; note: % of control where 0% means no effect; nearly all actives have a fitted effect of over 60% in size
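Steps: seed 1500 Huh7 Rab9-luc cells per well, rest 2 h at 37 °C; add compound in DMSO; incubate 24 h; add luciferase reagent, 10 min ambient; read luminescence.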
FLuc counter: firefly luciferase modulation, counter-screen for miR-21 project; P08659; purified FLuc, Km substrates, luminescence inhibition; Potency, µM (highest dose often 57.5 µM), for inactives: at the top dose activity change, negative = inhibition, actives largely listed as inhibitors; 360,000 tested, 6.9% active; AID 588342;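 note: plate controls were vehicle for no effect and reference inhibitor for full effect; nearly all actives have a fitted effect of over 55% in size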
Target sequence (P08659 whole entry, looked up): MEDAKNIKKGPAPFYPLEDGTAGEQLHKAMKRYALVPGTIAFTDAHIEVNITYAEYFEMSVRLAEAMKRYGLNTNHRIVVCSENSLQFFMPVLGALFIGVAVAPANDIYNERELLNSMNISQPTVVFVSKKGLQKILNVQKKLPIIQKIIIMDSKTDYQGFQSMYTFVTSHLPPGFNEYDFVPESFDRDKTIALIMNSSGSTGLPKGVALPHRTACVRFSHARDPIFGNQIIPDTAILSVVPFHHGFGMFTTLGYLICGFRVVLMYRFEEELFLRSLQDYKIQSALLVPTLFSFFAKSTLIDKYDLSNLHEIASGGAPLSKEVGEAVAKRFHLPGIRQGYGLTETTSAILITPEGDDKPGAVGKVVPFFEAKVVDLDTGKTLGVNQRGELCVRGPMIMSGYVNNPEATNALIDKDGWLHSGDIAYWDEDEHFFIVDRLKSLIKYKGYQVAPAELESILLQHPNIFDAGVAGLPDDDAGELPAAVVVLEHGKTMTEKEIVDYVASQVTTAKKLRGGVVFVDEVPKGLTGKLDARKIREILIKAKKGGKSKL
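Purified P. pyralis luciferase, 10 nM final, with Km-level 10 uM D-luciferin and 10 uM ATP in 50 mM Tris acetate pH 7.5, 10 mM Mg acetate, 0.01% Tween-20, 0.05% BSA; 6-point qHTS titration about 60 µM downward; luminescence read.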
KinaseGlo FLuc: counter-screen: inhibitors of Kinase-Glo firefly luciferase; 200,000 tested, 0.28% active; Q27757; Kinase-Glo luciferase, ATP luminescence, 8 min; Potency, µM (highest dose often 38.3 µM), inactives show top-dose activity change, negative = inhibition, actives largely listed as inhibitors; note: % is set by controls: 0 for no effect and ±100 for the full control effect; nearly all actives have a fitted effect of over 60% in size
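Light output from Kinase-Glo luciferase with luciferin and 10 uM ATP in 50 mM imidazole pH 7.2, KCl, MgCl2, Tween 20, BSA; compound pin-delivered, 8-min ambient incubation, then luminescence read.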
Starred values were filed as active, the others as inactive; ? = inconclusive; · = no result shown; [ ] = remark or other dose. Calls come from the whole dose curve; as a rule, active = well fitted curve in the direction sought with a large enough effect; inconclusive = small, poorly fitted or top-dose-only effect, or another doubt; inactive = no such curve, though single readings can be large; an effect the other way counts as inactive or inconclusive. Potency is the fitted concentration of half-maximal effect.

SMILES	SMN2 splice enh	NPC1 prom act	ELG1 genotox	Rab9 prom act	FLuc counter	KinaseGlo FLuc
NC(=O)CSc1oc(-c2cccs2)nc1S(=O)(=O)c1ccc(Br)cc1	·	·	·	·	-1.6%	·
O=C(Nc1ccccc1Cl)c1ccc2c(=O)n3c(nc2c1)CCC3	·	3.55µM*	?	1.12µM*	10.7µM*	·
COC(=O)C1CCN(C(=O)/C=C/c2ccc(OC)cc2)CC1	·	0.282µM*	2.31µM*	1.12µM*	21.3µM*	-0.2%
Cc1c(Cl)cccc1NC(=O)CSc1nc2ncccc2o1	·	·	·	·	-7.6%	·
CCCCN(CCCC)S(=O)(=O)c1ccc2oc(C(=O)NCc3ccccc3)c(C)c2c1	·	·	·	·	1.2%	·
CC(C)CC[n+]1ccccc1/C=C/c1ccc(N(C)C)cc1	·	-40.2%	-11.2%	-40.9%	2.8%	·
C/C(=N\NC(=O)c1ccco1)c1ccc(-c2ccccc2)cc1	·	3.16µM*	9.2µM*	3.55µM*	2.39µM*	·
COc1ccc(OC)c(NC(=O)c2ccc(CSc3nnc(C)s3)cc2)c1	-11.3%	-1.9%	-4.4%	-1.1%	?	-0.7%
COc1ccc(C2c3c(-c4ccccc4O)n[nH]c3C(=O)N2CCc2ccccc2)cc1 (stereo not drawn)	-6.7%	·	·	·	-11.0%	·
COc1cccc(/C=C/C(=O)NNC(=O)c2ccncc2)c1OC	·	5.0%	4.8%	8.4%	21.3µM*	·
COCCCNC(=O)COC(=O)c1ccc(-c2nc3ccccc3s2)s1	12.6µM*	23.0%	14.0%	?	5.36µM*	-14.2%
Cn1c(-c2nonc2N)nc2ccccc21	·	-0.1%	-4.8%	-1.6%	2.9%	·
Cc1ccc(OCC(=O)O/N=C(\N)c2ccncc2)c(C)c1	·	3.16µM*	14.6µM*	3.55µM*	10.7µM*	·
Cc1ccc(-n2c(-c3ccc(Br)cc3)nc3c(cnn3-c3ccccc3)c2=O)cc1	-5.7%	·	·	·	-5.5%	·
CC1(C)S[C@@H]2[C@H](NC(=O)COc3ccccc3)C(=O)N2[C@H]1C(=O)O	·	·	·	·	·	1.9%[39.9 µM]
CC(=O)n1nc(-c2ccc(Cl)cc2)nc1NCc1ccco1	·	?	20.6µM*	2.82µM*	-4.7%	2.3%
COc1ccc(S(=O)(=O)/N=C2\C=C(Nc3ccc(O)cc3)C(=O)c3ccccc32)cc1	·	-45.8%	-33.2%	-54.0%	?	·
COc1ccccc1-c1nnc(SCC(=O)N2CCCCC2)o1	·	28.2%	3.9%	26.8%	-10.1%	·
O=C1/C(=C/c2ccc(Cl)cc2)NC(=S)N1Cc1cccnc1	·	-1.2%	-8.9%	0.2%	-10.5%	·
CN(C)C(=O)c1cn(-c2ccccc2)nc1-c1cc2ccccc2oc1=O	21.0%	-0.5%	-4.4%	0.0%	-5.0%	1.2%
COc1cccc(N2CCN(C(=O)C3CCN(S(=O)(=O)c4c(C)noc4/C=C/c4ccccc4F)CC3)CC2)c1	·	·	·	·	-7.2%	·
COC(=O)c1ccccc1NC(=O)CN(c1ccc(Cl)cc1)S(=O)(=O)c1ccc(OC)cc1	-5.8%	·	·	·	-7.8%	·
Cc1ccc(C(=O)c2cn(CC(=O)NCc3ccccc3Cl)c3nc(C)ccc3c2=O)cc1	·	·	·	·	-3.0%	·
COc1ccc(CCNC(=O)C2CCN(c3nc4ccccc4nc3C(F)(F)F)CC2)cc1OC	·	·	·	·	1.3%	·
O=C(NCCCNC(=O)c1ccccn1)c1cccc(F)c1	·	-7.0%	3.5%	4.3%	3.0%	·
SMILES	SMN2 splice enh	NPC1 prom act	ELG1 genotox	Rab9 prom act	FLuc counter	KinaseGlo FLuc
CCC1CCCCN1S(=O)(=O)c1ccc(NC(=O)c2nc(SC)ncc2Cl)cc1 (stereo not drawn)	-9.0%	·	·	·	-3.0%	·
COC(=O)N/N=C/c1cc(N=Nc2ccccc2Cl)ccc1O	·	?	5.1%	?	6.01µM*	·
CCCCC/C=C\C[C@@H](O)/C=C/C=C/C=C/[C@@H](O)CCCC(=O)O	11.1%	·	·	·	·	2.3%
C=CCn1cc(/C=N\NC(=O)c2cc3c(ccc4ccccc43)o2)c2ccccc21	3.0%	-0.6%	-6.4%	3.9%	?	4.7%
COc1ccc2nc(NC(=O)CSc3nnnn3C)sc2c1	·	2.82µM*	14.5%	3.16µM*	?	-4.5%
Cc1ccc2c(c1Br)/C(=N/N1C(=O)c3ccccc3C1=O)C(=O)N2	27.4%	1.4%	10.6%	-1.4%	2.39µM*	-6.0%
Fc1ccc(Cn2ccc(-c3cnc(-c4ccccc4)s3)n2)cc1	-27.5%	?	?	3.16µM*	10.7µM*	-2.2%
CCOc1ccc(-c2cccc(NC(=O)c3ccco3)c2)nn1	·	0.9%	-3.4%	-3.8%	21.3µM*	·
CCN(CC)S(=O)(=O)c1ccc(C)c(C(=O)Oc2cccc(-c3cnc4ccccc4n3)c2)c1	17.8µM*	?	15.0%	?	-0.2%	2.0%
Nc1c(C(=O)N2CCCC2)sc2nc(-c3ccccc3)ccc12	·	2µM*	?	1.58µM*	4.78µM*	·
O=C(CSc1ccccc1C(=O)O)c1ccc(Cl)cc1	·	3.98µM*	?	3.98µM*	10.7µM*	·
O=C(NCCCN1CCOCC1)c1sc2cc(F)ccc2c1Cl	13.2%	9.1%	14.7%	?	?	-1.4%
CCOC(=O)c1cc(S(=O)(=O)N2CCN(c3ccccc3F)CC2)[nH]n1	·	·	·	·	-19.8%	·
Cc1cc(C(=O)Nc2nc3ccc(Cl)cc3s2)nn1C	·	1.41µM*	?	0.631µM*	2.13µM*	·
COc1ccc(-c2csc(NC(=O)C3=COCCO3)n2)c(OC)c1	·	?	20.6µM*	?	23.9µM*	·
Cc1ccc(Nc2nc(N)nc(CSc3nccn3C)n2)cc1	12.6µM*	2.51µM*	2.91µM*	1.58µM*	9.53µM*	-1.8%
CC(=O)Nc1ccc(S(=O)(=O)Nc2nc3cc4c(cc3nc2Cl)OCCO4)cc1	·	0.3%	1.6%	-4.3%	19µM*	·
Cc1c(/C(O)=C2\C(=O)C(=O)N(CCN(C)C)C2c2cccnc2)cnn1-c1ccccc1 (stereo not drawn)	8.8%	2.4%	2.0%	2.8%	1.5%	3.3%
Cc1ccc(C2=NN(S(C)(=O)=O)C(c3cccs3)C2)cc1 (stereo not drawn)	11.2µM*	1.78µM*	?	3.55µM*	19µM*	-17.6%
CCOc1ccccc1NC(=O)N1CCN(S(=O)(=O)c2ccc3c(ccn3C)c2)CC1	-13.0%	·	·	·	3.3%	·
CCOc1ccc2nc(NC(=S)NCc3ccccc3)sc2c1	-7.6%	9.1%	14.4%	12.3%	-12.5%	-3.1%
Oc1ccc(Br)cc1C=Nc1ccc(Cl)cc1	-39.0%	1.9%	2.6%	-0.7%	?	0.8%
CCS(=O)(=O)N1CC(=O)N(c2ccc(C)c(C)c2)C(C)(C(=O)NC2CCCCCC2)C1 (stereo not drawn)	·	·	·	·	-1.1%	·
N/C(=N\OC(=O)c1ccccc1Cl)c1ccccc1	11.2µM*	3.16µM*	?	3.16µM*	0.379µM*	?
CC(=O)c1ccc(-c2nc3ccccc3n2C)o1	11.2µM*	?	20.6µM*	?	21.3µM*	?
COc1ccc(S(=O)(=O)N2Cc3ccccc3CC2C(=O)Nc2nccs2)cc1OC (stereo not drawn)	12.6µM*	11.9%	5.8µM*	15.6%	?	2.9%
Cc1csc(NC(=O)CCn2c(=O)sc3ccccc32)n1	18.6%	1.1%	12.3%	10.8%	?	-2.0%
